The record followed here is PubChem BioAssay (Tox21).

Values without a mark were called inactive. Active and inactive are the calls of the source. The call rests on the fitted dose curve; in most records, active means well fitted curve in the direction sought with a large enough effect in the repeat runs; inconclusive means weak or mixed curves; inactive means flat fitted curve, though single readings scatter.
On the % scale 0 is the no-effect control and ±100 the full control effect.

The experiment is described as follows: qHTS assay to test for compound auto fluorescence at 460 nm (blue) in HEK293 cells (AID 720678). The note with it: blue autofluorescence 405/460 nm; series mostly up to 91.3 µM; fluorescence, % of triamterene: at the top concentration. An excerpt:
National Center for Advancing Translational Sciences [NCATS]
NIH Chemical Genomics Center [NCGC]
U.S. Environmental Protection Agency [EPA]
National Institutes of Environmental Health Sciences [NIEHS]
National Toxicology Program [NTP]
U.S. Food and Drug Administration [FDA]
Compound auto fluorescence often interferes with screening of the compound library against various biological targets and signaling pathways. Some of these compounds may have fluorophoric properties. Such properties may interfere with the assay outputs resulting in false positives and/or negatives. To decrease such complications and ensure the compound activities are relevant in terms of biological response, the Tox21 10K compound library was screened for auto fluorescence.
From the fluorophores used as reporter signals in our screening assays, the auto fluorescence equivalencies of compounds against three fluorophores have been evaluated: Triamterene, Fluorescein and Rose Bengal sodium for blue, green and red fluorescence, respectively. The fluorescence intensities were measured using Excitation/Emission wavelengths at 405/460nm, 485/535nm and 540/590nm for blue, green and red labels, respectively. This assay includes the blue fluorescence data.
Tox21 Assay Protocol Summary:
2,000 HEK293 cells in 5 uL of culture medium containing 10% dialyzed FBS per well were dispensed into black wall/clear bottom 1536-well plates using a Multidrop Combi Dispenser (Thermo Scientific). The assay plates were incubated for 4-5 hr at 37C to allow cell attachment to the well bottom, followed by the transfer of 23 nL compound or DMSO vehicle by a pintool work station (Kalypsys, San Diego, CA). After the assay plates were incubated overnight at 37C and 5% CO2, fluorescence intensities in the assay plates were measured by an Envision (PerkinElmer, Shelton, CT) plate reader using three labels for measuring blue, green and red fluorescence at […] 460, 535 and 590nm respectively.
On to `O=C(O)C(=O)Cc1c[nH]c2ccccc12`, for which the “fluorescence, % of triamterene” value was 0.15%. Take `C=CC(C)(O)CC/C=C(\C)CCC=C(C)C` (stereo not given): the molecule was called inactive. As to `CC1(C)C(=O)N(Cl)C(=O)N1Br`, the “fluorescence, % of triamterene” value was -0.0219%. Turning to `CC1=C2[C@H](/C=C(\C)C(=O)O)CC[C@@H](C)[C@H]2CC1`, the “fluorescence, % of triamterene” value is 0.0034% [at 95.7 µM]. The same measure, in the same setting: in the case of `CN(CCCN1c2ccccc2CCc2ccccc21)CC(=O)c1ccc(Cl)cc1` it was 1.19% [at 46 µM]. Still for that read-out and setting: the result for `Cc1c(N)cccc1N` reads 0.326% [at 95.7 µM]; that for `CCCCOc1cc(C(=O)NCCN(CC)CC)c2ccccc2n1`, -0.0164% [at 18.6 µM].

Turning to `Cc1cccc(C)c1NC(=O)CN1CCCCCC1`, the “fluorescence, % of triamterene” value is -0.0733% [at 46 µM]. For the molecule `O=C(O)c1ccccc1Nc1cc(Cl)ccc1C(=O)O`, the “fluorescence, % of triamterene” value was 0.012% [at 46 µM]. Turning to `CCCCCCCCCCCCCCCCOP(=O)([O-])OCC[N+](C)(C)C`, the “fluorescence, % of triamterene” value is 0.0132% [at 46 µM]. On the same count and under the same terms, the result for `CCOC(=O)COc1ccc2c(c1)CC(NCC(O)c1cccc(Cl)c1)CC2` (stereo not given) reads -0.0186%; that for `COc1ccccc1OCC(O)COC(N)=O` (stereo not given), 0.0837% [at 18.6 µM].

Turning to `CO[Si](C)(C)OC`, the “fluorescence, % of triamterene” value was 0.0068%.

For the molecule `CN(C)Cc1ccccc1`, the outcome was inactive.

Regarding `Cc1ncc(CO)c(CN)c1O`, the “fluorescence, % of triamterene” value was 0.71% [at 46 µM]. Same read-out and setting: the result for `CCCNC(C)C(=O)Nc1c(C)csc1C(=O)OC` (stereo not given) reads -0.0757% [at 18.6 µM]. Take `COC(=O)N[C@H](C(=O)N[C@@H](Cc1ccccc1)[C@@H](O)CN(Cc1ccc(-c2ccccn2)cc1)NC(=O)[C@@H](NC(=O)OC)C(C)(C)C)C(C)(C)C`: the “fluorescence, % of triamterene” value is -0.0763% [at 46 µM].

Regarding `CC1=CC(=O)CC(C)(C)C1=O`, the “fluorescence, % of triamterene” value is 0.0565% [at 95.7 µM]. Consider `CC(C)C1=CC2=CC[C@@H]3[C@](C)(CCC[C@@]3(C)C(=O)O)[C@H]2CC1`, for which the outcome was inactive. `C1CCOC1`: the “fluorescence, % of triamterene” value was -0.0506% [at 95.7 µM]. Same read-out and setting: in the case of `C[C@]12C(=O)OC(=O)[C@H]1[C@H]1C=C[C@@H]2C1` it was -0.238%. `CCCCCOc1ccc(C2SC(=O)NC2=O)cc1OCC` (stereo not given): the “fluorescence, % of triamterene” value is 0.0585% [at 46 µM]. Take `CC(C)NC[C@@H](O)COc1cccc2ccccc12`: the “fluorescence, % of triamterene” value was 0.0208% [at 46 µM]. In the case of `O=S(=O)(O)C(F)(F)F`, the “fluorescence, % of triamterene” value is -0.0526%. The same measure, in the same setting: in the case of `OCCN1CCN(CCO)CC1` it was 0.0006% [at 95.7 µM]. Same read-out and setting: the result for `O=C(C(Cl)Cl)N1CCOC12CCCCC2` reads 0.247%; that for `O=C(Cl)c1cccc([N+](=O)[O-])c1`, 0.0115%; that for `COc1ccc2nc(NC(=O)Nc3ccccc3)sc2c1`, 1.48% [at 46 µM]. Take `CC(C)(CO)[C@@H](O)C(=O)NCCC(=O)O`: the call was inactive.

For the molecule `C[C@@H]1CN(c2c(F)c(F)c3c(=O)c(C(=O)O)cn(C4CC4)c3c2F)C[C@H](C)N1`, the “fluorescence, % of triamterene” value is -0.322% [at 46 µM]. In the case of `CC(=O)OC(C)OC(C)=O`, the “fluorescence, % of triamterene” value was 0.0828% [at 95.7 µM]. As to `C[C@@H]1CN(c2c(F)c(N)c3c(=O)c(C(=O)O)cn(C4CC4)c3c2F)C[C@H](C)N1`, the “fluorescence, % of triamterene” value was -0.0152% [at 46 µM].

Consider `C=CCCCCCCCCO`, for which the “fluorescence, % of triamterene” value is 0.0229%. Same read-out and setting: in the case of `NC/C=C/C(=O)O` it was -0.0798% [at 46 µM]; in that of `CC(C)CCCCCCc1ccc(OCCOCCO)cc1`, -0.164% [at 95.7 µM]. Regarding `CO[C@@]1(NC(=O)CSCC#N)C(=O)N2C(C(=O)O)=C(CSc3nnnn3C)CS[C@@H]21`, the “fluorescence, % of triamterene” value is -0.0362% [at 46 µM]. Still for that read-out and setting: the result for `CCC1(C)NC(=O)NC1=O` (stereo not given) reads -0.0273%; that for `COc1ccc(Nc2ccc(OC)cc2)cc1`, -0.299% [at 95.7 µM]; that for `CCCCNc1cc(C(=O)O)cc(S(N)(=O)=O)c1Oc1ccccc1`, 0.191% [at 18.6 µM]. Still for that read-out and setting: the result for `Cc1ccsc1C(=CCCN1CCC[C@@H](C(=O)O)C1)c1sccc1C` reads 0.296% [at 46 µM].
